# Measured values taken from PubChem BioAssay (NCI).
# Compounds without any hit were thinned out: in the full panel of roughly 79,000, 15% have a hit. Unmarked numbers belong to inactive results. The source made the active and inactive calls. Cut-off read from the data, not from the text of the source: active = growth inhibition above about 70%; inactive = the rest.
# How the values were obtained:
# [1] = NCI Yeast Anticancer Drug Screen. Data for the rad52 strain (AID 147);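 note: 0% = growth of vehicle-treated control cultures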; settings: S. cerevisiae rad52 mutant growth inhibition, hits give high values
# Outline: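 Screen used a yeast mutant impaired in DNA repair. After compound exposure, growth was measured. Values reflect inhibition compared with vehicle-treated cells.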
# [2] = NCI Yeast Anticancer Drug Screen. Data for the wt1 strain (AID 149);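 note: 0% = growth of vehicle-treated wt1 cultures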; settings: S. cerevisiae wt1 strain (SPY 50644) growth inhibition, hits give high values
# Outline: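 Readout: yeast growth inhibition, normalised to vehicle controls, in the wt1 strain exposed to test compounds.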
# [3] = NCI Yeast Anticancer Drug Screen. Data for the rad50EPP+ strain (AID 151);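 note: 0% = growth of vehicle-treated control cultures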; settings: S. cerevisiae rad50 mutant strain, hits give high values
# Outline: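 Exposing the rad50EPP+ strain to each compound, growth was compared with vehicle-only cultures to give inhibition.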
# [4] = NCI Yeast Anticancer Drug Screen. Data for the mgt1 strain (AID 153); settings: S. cerevisiae mgt1 mutant growth inhibition, hits give high values
# Outline: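 Genetically defined yeast (mgt1) treated with compound; inhibition of growth expressed against vehicle-treated controls.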
# [5] = NCI Yeast Anticancer Drug Screen. Data for the rad50 strain (AID 155);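 note: 0% = growth of vehicle-only cultures of the same strain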; settings: S. cerevisiae rad50 strain growth inhibition, hits give high values
# Outline: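 Compounds were tested on a yeast strain with an engineered DNA damage repair alteration; the reported value is growth inhibition normalised to vehicle treatment.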
# [6] = NCI Yeast Anticancer Drug Screen. Data for the mec2-1 strain (AID 157); settings: S. cerevisiae mec2-1 strain, hits give high values
# Outline: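 Readout is yeast growth inhibition, normalised to vehicle-treated controls, in the mec2-1 strain exposed to compound.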
# [7] = NCI Yeast Anticancer Drug Screen. Data for the rad14 strain (AID 159);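 note: 0% = growth of vehicle-treated control cultures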; settings: S. cerevisiae rad14 strain growth inhibition, hits give high values
# Outline: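 Compound-treated yeast with a defined DNA-repair lesion; growth inhibition normalised to vehicle-treated cultures.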
# [8] = NCI Yeast Anticancer Drug Screen. Data for the sgs1 mgt1 strain (AID 161);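 note: 0% = growth of cultures given vehicle only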; settings: S. cerevisiae sgs1 mgt1 strain, hits give high values
# Outline: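 Compounds are added to genetically altered yeast, and growth is compared with cultures given vehicle alone to give percent inhibition.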
# [9] = NCI Yeast Anticancer Drug Screen. Data for the CLN2oe strain (AID 163);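 note: 0% = growth of vehicle-only control cultures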; settings: S. cerevisiae CLN2oe strain, hits give high values
# Outline: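 Values reflect how much compound exposure reduced yeast growth, referenced to vehicle-exposed cells. Assay organism is a strain with a defined genetic change affecting cell-cycle control.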
# [10] = NCI Yeast Anticancer Drug Screen. Data for the cln2 rad14 strain (AID 165);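 note: 0% = growth equal to vehicle treated cultures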; settings: S. cerevisiae cln2 rad14 strain, hits give high values
# Outline: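 Relative to vehicle controls, growth inhibition of compound-treated cln2 rad14 yeast was recorded.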
# [11] = NCI Yeast Anticancer Drug Screen. Data for the bub3 strain (AID 167); settings: S. cerevisiae bub3 mutant strain, hits give high values
# Outline: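 Growth of a checkpoint-deficient yeast mutant is measured after compound exposure. Values represent inhibition relative to vehicle.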
# [12] = NCI Yeast Anticancer Drug Screen. Data for the wt2 strain (AID 169);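 note: 0% = growth of vehicle-treated yeast cultures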; settings: S. cerevisiae wt2 strain growth inhibition, hits give high values
# Outline: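 Values express reduction in yeast growth under compound treatment, referenced to vehicle-treated cells.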
# [13] = NCI Yeast Anticancer Drug Screen. Data for the mlh1 strain (AID 171);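 note: 0% = growth of vehicle-treated control cultures of the same strain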; settings: S. cerevisiae mlh1 strain growth inhibition, hits give high values
# Outline: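 Steps: expose the defined-mutant yeast strain to compound; expose a parallel culture to vehicle; measure growth; express compound effect as inhibition relative to the vehicle culture.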
# [14] = NCI Yeast Anticancer Drug Screen. Data for the sgs1 strain (AID 173);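 note: 0% = growth of vehicle-only control cultures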; settings: S. cerevisiae sgs1 mutant, hits give high values
# Outline: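 Treat defined-mutant yeast with compound; measure growth; calculate inhibition relative to vehicle-treated cells.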
# [15] = NCI Yeast Anticancer Drug Screen. Data for the mlh1 rad18 strain (AID 175); settings: S. cerevisiae mlh1 rad18 strain growth inhibition, hits give high values
# Outline: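 Test agents were incubated with a yeast strain of defined genotype (DNA damage repair defect). Inhibition of growth was derived by comparison with vehicle-exposed cultures.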
# [16] = NCI Yeast Anticancer Drug Screen. Data for the rad18 strain (AID 177); settings: S. cerevisiae rad18 mutant growth inhibition, hits give high values
# Outline: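 A genetically defined yeast mutant impaired in DNA damage repair was treated with test compounds, then its growth was measured against cultures receiving vehicle alone.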
# [17] = at 5.0 µM (retest, dose inferred, filed as 0.5)
# [18] = at 50.0 µM (retest, dose inferred, filed as 5.0)
compound,measurement,setting,value
COc1cc(CSc2ccc(O)cc2)cc(O)c1O,growth inhibition,[1]; at 1.2 µM,2%
same,growth inhibition,[1]; at 3.7 µM,3%
same,growth inhibition,[1]; at 11.0 µM,5%
same,growth inhibition,[1]; at 33.0 µM,7%
same,growth inhibition,[1]; at 100.0 µM,8%
same,growth inhibition,[2]; at 1.2 µM,0%
same,growth inhibition,[2]; at 3.7 µM,0%
same,growth inhibition,[2]; at 11.0 µM,1%
same,growth inhibition,[2]; at 33.0 µM,-2%
same,growth inhibition,[2]; at 100.0 µM,-1%
same,growth inhibition,[3]; at 1.2 µM,-3%
same,growth inhibition,[3]; at 3.7 µM,-4%
same,growth inhibition,[3]; at 11.0 µM,-6%
same,growth inhibition,[3]; at 33.0 µM,-6%
same,growth inhibition,[3]; at 100.0 µM,0%
same,growth inhibition,[4]; at 1.2 µM,1%
same,growth inhibition,[4]; at 3.7 µM,-3%
same,growth inhibition,[4]; at 11.0 µM,1%
same,growth inhibition,[4]; at 33.0 µM,0%
same,growth inhibition,[4]; at 100.0 µM,2%
same,growth inhibition,[5]; at 1.2 µM,3%
same,growth inhibition,[5]; at 3.7 µM,6%
same,growth inhibition,[5]; [17],5%
same,growth inhibition,[5]; at 11.0 µM,-2%
same,growth inhibition,[5]; at 33.0 µM,6%
same,growth inhibition,[5]; [18],42%
same,growth inhibition,[5]; at 50.0 µM,60.8%
same,growth inhibition,[5]; at 100.0 µM,6%
same,growth inhibition,[6]; at 1.2 µM,4%
same,growth inhibition,[6]; at 3.7 µM,-1%
same,growth inhibition,[6]; [17],-14%
same,growth inhibition,[6]; at 11.0 µM,-1%
same,growth inhibition,[6]; at 33.0 µM,-4%
same,growth inhibition,[6]; [18],-6%
same,growth inhibition,[6]; at 50.0 µM,54.1%
same,growth inhibition,[6]; at 100.0 µM,0%
same,growth inhibition,[7]; at 1.2 µM,1%
same,growth inhibition,[7]; at 3.7 µM,2%
same,growth inhibition,[7]; at 11.0 µM,5%
same,growth inhibition,[7]; at 33.0 µM,0%
same,growth inhibition,[7]; at 100.0 µM,1%
same,growth inhibition,[8]; [17],-3%
same,growth inhibition,[8]; [18],30%
same,growth inhibition,[8]; at 50.0 µM,74.7% (active)
same,growth inhibition,[9]; at 1.2 µM,6%
same,growth inhibition,[9]; at 3.7 µM,8%
same,growth inhibition,[9]; at 11.0 µM,10%
same,growth inhibition,[9]; at 33.0 µM,12%
same,growth inhibition,[9]; at 100.0 µM,17%
same,growth inhibition,[10]; [17],18%
same,growth inhibition,[10]; [18],14%
same,growth inhibition,[10]; at 50.0 µM,36%
same,growth inhibition,[11]; at 1.2 µM,6%
same,growth inhibition,[11]; at 3.7 µM,10%
same,growth inhibition,[11]; [17],-7%
same,growth inhibition,[11]; at 11.0 µM,11%
same,growth inhibition,[11]; at 33.0 µM,9%
same,growth inhibition,[11]; [18],14%
same,growth inhibition,[11]; at 50.0 µM,61.2%
same,growth inhibition,[11]; at 100.0 µM,6%
same,growth inhibition,[12]; at 1.2 µM,1%
same,growth inhibition,[12]; at 3.7 µM,1%
same,growth inhibition,[12]; at 11.0 µM,0%
same,growth inhibition,[12]; at 33.0 µM,-1%
same,growth inhibition,[12]; at 100.0 µM,1%
same,growth inhibition,[13]; at 1.2 µM,4%
same,growth inhibition,[13]; at 3.7 µM,0%
same,growth inhibition,[13]; at 11.0 µM,3%
same,growth inhibition,[13]; at 33.0 µM,2%
same,growth inhibition,[13]; at 100.0 µM,3%
same,growth inhibition,[14]; at 1.2 µM,-1%
same,growth inhibition,[14]; at 3.7 µM,-2%
same,growth inhibition,[14]; at 11.0 µM,-1%
same,growth inhibition,[14]; at 33.0 µM,-1%
same,growth inhibition,[14]; at 100.0 µM,2%
same,growth inhibition,[15]; [17],13%
same,growth inhibition,[15]; [18],-1%
same,growth inhibition,[15]; at 50.0 µM,73.5% (active)
same,growth inhibition,[16]; at 1.2 µM,-2%
same,growth inhibition,[16]; at 3.7 µM,1%
same,growth inhibition,[16]; at 11.0 µM,2%
same,growth inhibition,[16]; at 33.0 µM,-10%
same,growth inhibition,[16]; at 100.0 µM,10%
CS(=O)(=O)SCc1ccc([N+](=O)[O-])cc1,growth inhibition,[1]; at 1.2 µM,7%
same,growth inhibition,[1]; at 3.7 µM,30%
same,growth inhibition,[1]; at 11.0 µM,90% (active)
same,growth inhibition,[1]; at 33.0 µM,99% (active)
same,growth inhibition,[1]; at 100.0 µM,97% (active)
same,growth inhibition,[2]; at 1.2 µM,-5%
same,growth inhibition,[2]; at 3.7 µM,1%
same,growth inhibition,[2]; at 11.0 µM,38%
same,growth inhibition,[2]; at 33.0 µM,99% (active)
same,growth inhibition,[2]; at 100.0 µM,98% (active)
same,growth inhibition,[3]; at 1.2 µM,8%
same,growth inhibition,[3]; at 3.7 µM,57%
same,growth inhibition,[3]; at 11.0 µM,97% (active)
same,growth inhibition,[3]; at 33.0 µM,99% (active)
same,growth inhibition,[3]; at 100.0 µM,97% (active)
same,growth inhibition,[4]; at 1.2 µM,-2%
same,growth inhibition,[4]; at 3.7 µM,-4%
same,growth inhibition,[4]; at 11.0 µM,61%
same,growth inhibition,[4]; at 33.0 µM,99% (active)
same,growth inhibition,[4]; at 100.0 µM,98% (active)
same,growth inhibition,[5]; at 1.2 µM,1%
same,growth inhibition,[5]; at 3.7 µM,41%
same,growth inhibition,[5]; [17],20%
same,growth inhibition,[5]; at 11.0 µM,97% (active)
same,growth inhibition,[5]; at 33.0 µM,99% (active)
same,growth inhibition,[5]; [18],93% (active)
same,growth inhibition,[5]; at 50.0 µM,97.9% (active)
same,growth inhibition,[5]; at 100.0 µM,97% (active)
same,growth inhibition,[6]; at 1.2 µM,3%
same,growth inhibition,[6]; at 3.7 µM,4%
same,growth inhibition,[6]; [17],-25%
same,growth inhibition,[6]; at 11.0 µM,85% (active)
same,growth inhibition,[6]; at 33.0 µM,99% (active)
same,growth inhibition,[6]; [18],96% (active)
same,growth inhibition,[6]; at 50.0 µM,98% (active)
same,growth inhibition,[6]; at 100.0 µM,97% (active)
same,growth inhibition,[7]; at 1.2 µM,5%
same,growth inhibition,[7]; at 3.7 µM,18%
same,growth inhibition,[7]; at 11.0 µM,69%
same,growth inhibition,[7]; at 33.0 µM,99% (active)
same,growth inhibition,[7]; at 100.0 µM,97% (active)
same,growth inhibition,[8]; [17],-11%
same,growth inhibition,[8]; [18],95% (active)
same,growth inhibition,[8]; at 50.0 µM,98.1% (active)
same,growth inhibition,[9]; at 1.2 µM,-2%
same,growth inhibition,[9]; at 3.7 µM,7%
same,growth inhibition,[9]; at 11.0 µM,57%
same,growth inhibition,[9]; at 33.0 µM,98% (active)
same,growth inhibition,[9]; at 100.0 µM,97% (active)
same,growth inhibition,[10]; [17],-35%
same,growth inhibition,[10]; [18],94% (active)
same,growth inhibition,[10]; at 50.0 µM,96.5% (active)
same,growth inhibition,[11]; at 1.2 µM,6%
same,growth inhibition,[11]; at 3.7 µM,40%
same,growth inhibition,[11]; [17],51%
same,growth inhibition,[11]; at 11.0 µM,97% (active)
same,growth inhibition,[11]; at 33.0 µM,99% (active)
same,growth inhibition,[11]; [18],94% (active)
same,growth inhibition,[11]; at 50.0 µM,98.8% (active)
same,growth inhibition,[11]; at 100.0 µM,96% (active)
same,growth inhibition,[12]; at 1.2 µM,-1%
same,growth inhibition,[12]; at 3.7 µM,-3%
same,growth inhibition,[12]; at 11.0 µM,69%
same,growth inhibition,[12]; at 33.0 µM,99% (active)
same,growth inhibition,[12]; at 100.0 µM,97% (active)
same,growth inhibition,[13]; at 1.2 µM,6%
same,growth inhibition,[13]; at 3.7 µM,14%
same,growth inhibition,[13]; at 11.0 µM,70% (active)
same,growth inhibition,[13]; at 33.0 µM,99% (active)
same,growth inhibition,[13]; at 100.0 µM,97% (active)
same,growth inhibition,[15]; [17],-31%
same,growth inhibition,[15]; [18],93% (active)
same,growth inhibition,[15]; at 50.0 µM,98% (active)
same,growth inhibition,[16]; at 1.2 µM,7%
same,growth inhibition,[16]; at 3.7 µM,29%
same,growth inhibition,[16]; at 11.0 µM,90% (active)
same,growth inhibition,[16]; at 33.0 µM,99% (active)
same,growth inhibition,[16]; at 100.0 µM,97% (active)
